# Measurements as given in ChEMBL document CHEMBL1961873, “Compounds: GSK PKIS; Assays: Nanosyn kinase panel” (2012).
# Legend:
# [1] = target: Leukocyte tyrosine kinase receptor (Homo sapiens) (UniProt P29376); settings: at 1 µM;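 further: each value is the mean inhibition of LTK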
# [2] = target: Tyrosine-protein kinase Lyn (Homo sapiens) (UniProt P07948); settings: at 0.1 µM
# [3] = target: Tyrosine-protein kinase Lyn (Homo sapiens) (UniProt P07948); settings: at 1 µM
# [4] = target: Tyrosine-protein kinase Lyn (Homo sapiens) (UniProt P07948); settings: at 0.1 µM; remark: listed apart in the source
# [5] = target: Tyrosine-protein kinase Lyn (Homo sapiens) (UniProt P07948); settings: at 1 µM; remark: listed apart in the source
# [6] = target: T1, Tyrosine-protein kinase Mer (Homo sapiens) (UniProt Q12866); settings: at 0.1 µM
# T1 sequence (whole entry): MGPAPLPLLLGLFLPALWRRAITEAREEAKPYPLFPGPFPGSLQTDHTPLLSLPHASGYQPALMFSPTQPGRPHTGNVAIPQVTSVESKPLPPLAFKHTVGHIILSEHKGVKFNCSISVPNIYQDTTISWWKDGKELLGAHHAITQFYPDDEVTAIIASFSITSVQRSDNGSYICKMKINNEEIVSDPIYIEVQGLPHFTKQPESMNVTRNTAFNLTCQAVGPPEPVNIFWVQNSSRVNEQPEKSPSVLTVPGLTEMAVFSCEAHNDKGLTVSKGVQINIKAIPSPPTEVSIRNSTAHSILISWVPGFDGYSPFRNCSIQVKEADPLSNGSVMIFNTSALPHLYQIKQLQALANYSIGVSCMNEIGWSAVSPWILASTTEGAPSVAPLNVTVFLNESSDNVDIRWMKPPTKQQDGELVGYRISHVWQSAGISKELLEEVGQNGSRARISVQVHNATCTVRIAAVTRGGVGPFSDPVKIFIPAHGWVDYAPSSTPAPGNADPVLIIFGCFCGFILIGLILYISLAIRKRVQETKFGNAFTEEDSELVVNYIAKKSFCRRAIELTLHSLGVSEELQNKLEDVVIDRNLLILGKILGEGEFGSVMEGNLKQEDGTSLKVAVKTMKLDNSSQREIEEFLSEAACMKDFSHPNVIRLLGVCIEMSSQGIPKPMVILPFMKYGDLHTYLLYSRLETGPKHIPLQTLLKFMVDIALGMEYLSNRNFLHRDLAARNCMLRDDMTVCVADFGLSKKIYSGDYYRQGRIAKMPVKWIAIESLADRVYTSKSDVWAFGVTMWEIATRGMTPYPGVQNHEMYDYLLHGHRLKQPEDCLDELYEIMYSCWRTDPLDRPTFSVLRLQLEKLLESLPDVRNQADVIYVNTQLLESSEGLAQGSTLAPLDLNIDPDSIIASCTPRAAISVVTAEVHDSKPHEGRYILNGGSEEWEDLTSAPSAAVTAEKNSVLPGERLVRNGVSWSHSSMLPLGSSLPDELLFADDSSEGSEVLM
# [7] = target: T1, Tyrosine-protein kinase Mer (Homo sapiens); settings: at 1 µM
# [8] = target: Hepatocyte growth factor receptor (Homo sapiens) (UniProt P08581); settings: at 0.1 µM
# [9] = target: Hepatocyte growth factor receptor (Homo sapiens) (UniProt P08581); settings: at 1 µM
# [10] = target: T2, Muscle, skeletal receptor tyrosine-protein kinase (Homo sapiens) (UniProt O15146); settings: at 0.1 µM
# T2 sequence (whole entry): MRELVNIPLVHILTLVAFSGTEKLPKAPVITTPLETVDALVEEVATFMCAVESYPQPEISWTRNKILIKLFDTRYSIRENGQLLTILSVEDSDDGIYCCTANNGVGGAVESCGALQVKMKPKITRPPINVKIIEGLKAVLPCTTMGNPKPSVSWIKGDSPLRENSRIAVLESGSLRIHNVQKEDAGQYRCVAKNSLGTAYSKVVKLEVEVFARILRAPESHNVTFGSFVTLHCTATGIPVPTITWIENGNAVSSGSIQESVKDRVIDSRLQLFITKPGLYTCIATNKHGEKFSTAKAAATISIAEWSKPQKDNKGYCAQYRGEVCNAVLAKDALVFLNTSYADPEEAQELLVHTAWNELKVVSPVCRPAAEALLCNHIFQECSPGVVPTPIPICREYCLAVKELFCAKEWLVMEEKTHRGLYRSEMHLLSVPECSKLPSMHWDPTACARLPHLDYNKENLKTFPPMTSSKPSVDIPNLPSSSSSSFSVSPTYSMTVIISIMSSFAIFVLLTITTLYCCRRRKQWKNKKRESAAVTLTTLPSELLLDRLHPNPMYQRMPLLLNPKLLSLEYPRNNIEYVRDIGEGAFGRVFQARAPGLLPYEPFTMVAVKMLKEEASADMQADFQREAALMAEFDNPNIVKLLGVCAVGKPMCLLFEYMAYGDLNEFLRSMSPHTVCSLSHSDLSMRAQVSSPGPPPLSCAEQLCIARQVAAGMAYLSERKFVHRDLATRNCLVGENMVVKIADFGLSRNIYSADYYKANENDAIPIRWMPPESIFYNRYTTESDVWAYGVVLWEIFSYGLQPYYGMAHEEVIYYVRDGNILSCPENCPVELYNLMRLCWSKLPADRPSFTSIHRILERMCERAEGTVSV
# [11] = target: T2, Muscle, skeletal receptor tyrosine-protein kinase (Homo sapiens); settings: at 1 µM
# [12] = target: Platelet-derived growth factor receptor alpha (Homo sapiens) (UniProt P16234); settings: at 0.1 µM
# [13] = target: Platelet-derived growth factor receptor alpha (Homo sapiens) (UniProt P16234); settings: at 1 µM
# [14] = tested on: Platelet-derived growth factor receptor alpha (Homo sapiens), P16234 [D842V]; settings: at 0.1 µM
# [15] = tested on: Platelet-derived growth factor receptor alpha (Homo sapiens), P16234 [D842V]; settings: at 1 µM
# [16] = tested on: Platelet-derived growth factor receptor alpha (Homo sapiens), P16234 [T674I]; settings: at 0.1 µM
# [17] = tested on: Platelet-derived growth factor receptor alpha (Homo sapiens), P16234 [T674I]; settings: at 1 µM
# [18] = tested on: Platelet-derived growth factor receptor alpha (Homo sapiens), P16234 [V561D]; settings: at 0.1 µM
# [19] = tested on: Platelet-derived growth factor receptor alpha (Homo sapiens), P16234 [V561D]; settings: at 1 µM
# [20] = target: Platelet-derived growth factor receptor beta (Homo sapiens) (UniProt P09619); settings: at 0.1 µM;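 further: reported value is the mean percent inhibition of the kinase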
# Sequence of Platelet-derived growth factor receptor beta (Homo sapiens) (P09619 whole entry): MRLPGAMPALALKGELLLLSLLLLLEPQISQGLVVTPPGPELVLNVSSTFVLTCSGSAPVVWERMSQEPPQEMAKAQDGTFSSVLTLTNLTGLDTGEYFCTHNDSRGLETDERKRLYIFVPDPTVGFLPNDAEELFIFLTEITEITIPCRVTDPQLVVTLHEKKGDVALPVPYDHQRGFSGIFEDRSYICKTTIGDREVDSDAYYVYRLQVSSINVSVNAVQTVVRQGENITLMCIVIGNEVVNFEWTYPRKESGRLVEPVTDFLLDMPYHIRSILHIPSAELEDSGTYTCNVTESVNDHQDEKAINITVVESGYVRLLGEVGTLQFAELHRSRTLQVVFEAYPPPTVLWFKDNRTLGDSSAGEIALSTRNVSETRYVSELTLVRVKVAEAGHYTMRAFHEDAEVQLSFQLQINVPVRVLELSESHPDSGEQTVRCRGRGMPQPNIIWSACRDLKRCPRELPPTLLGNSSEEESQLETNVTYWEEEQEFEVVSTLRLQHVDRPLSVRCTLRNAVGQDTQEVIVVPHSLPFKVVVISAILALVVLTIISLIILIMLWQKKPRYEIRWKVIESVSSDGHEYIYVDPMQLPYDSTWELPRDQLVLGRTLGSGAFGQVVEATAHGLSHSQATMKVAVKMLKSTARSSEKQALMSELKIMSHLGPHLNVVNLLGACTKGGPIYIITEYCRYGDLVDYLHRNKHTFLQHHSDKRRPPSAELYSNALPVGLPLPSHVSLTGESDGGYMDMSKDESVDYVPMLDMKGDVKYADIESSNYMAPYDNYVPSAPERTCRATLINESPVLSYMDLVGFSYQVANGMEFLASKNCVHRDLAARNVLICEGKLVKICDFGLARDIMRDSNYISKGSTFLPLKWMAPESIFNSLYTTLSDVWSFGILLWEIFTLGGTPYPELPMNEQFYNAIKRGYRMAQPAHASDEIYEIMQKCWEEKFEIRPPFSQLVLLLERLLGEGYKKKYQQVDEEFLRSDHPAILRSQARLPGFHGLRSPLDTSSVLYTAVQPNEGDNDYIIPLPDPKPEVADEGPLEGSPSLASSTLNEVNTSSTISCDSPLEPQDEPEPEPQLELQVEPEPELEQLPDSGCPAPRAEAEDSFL
# Sequence of Tyrosine-protein kinase Lyn (Homo sapiens) (P07948 2-512 limits assumed): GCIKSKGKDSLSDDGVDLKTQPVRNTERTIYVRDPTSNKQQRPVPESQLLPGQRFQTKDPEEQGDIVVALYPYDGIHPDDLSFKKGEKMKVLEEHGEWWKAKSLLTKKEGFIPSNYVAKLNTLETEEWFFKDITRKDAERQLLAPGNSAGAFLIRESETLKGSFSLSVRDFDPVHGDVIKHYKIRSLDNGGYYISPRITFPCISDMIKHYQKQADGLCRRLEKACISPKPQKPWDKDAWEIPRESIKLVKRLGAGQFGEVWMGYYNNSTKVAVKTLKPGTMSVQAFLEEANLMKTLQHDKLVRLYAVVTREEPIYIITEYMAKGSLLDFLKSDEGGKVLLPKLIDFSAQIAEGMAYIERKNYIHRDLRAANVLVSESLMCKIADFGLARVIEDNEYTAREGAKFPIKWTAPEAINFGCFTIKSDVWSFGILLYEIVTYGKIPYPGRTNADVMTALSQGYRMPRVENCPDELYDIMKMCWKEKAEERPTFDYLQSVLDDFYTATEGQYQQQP
# Sequence of Platelet-derived growth factor receptor alpha (Homo sapiens), P16234 [D842V] (P16234 whole entry D842V): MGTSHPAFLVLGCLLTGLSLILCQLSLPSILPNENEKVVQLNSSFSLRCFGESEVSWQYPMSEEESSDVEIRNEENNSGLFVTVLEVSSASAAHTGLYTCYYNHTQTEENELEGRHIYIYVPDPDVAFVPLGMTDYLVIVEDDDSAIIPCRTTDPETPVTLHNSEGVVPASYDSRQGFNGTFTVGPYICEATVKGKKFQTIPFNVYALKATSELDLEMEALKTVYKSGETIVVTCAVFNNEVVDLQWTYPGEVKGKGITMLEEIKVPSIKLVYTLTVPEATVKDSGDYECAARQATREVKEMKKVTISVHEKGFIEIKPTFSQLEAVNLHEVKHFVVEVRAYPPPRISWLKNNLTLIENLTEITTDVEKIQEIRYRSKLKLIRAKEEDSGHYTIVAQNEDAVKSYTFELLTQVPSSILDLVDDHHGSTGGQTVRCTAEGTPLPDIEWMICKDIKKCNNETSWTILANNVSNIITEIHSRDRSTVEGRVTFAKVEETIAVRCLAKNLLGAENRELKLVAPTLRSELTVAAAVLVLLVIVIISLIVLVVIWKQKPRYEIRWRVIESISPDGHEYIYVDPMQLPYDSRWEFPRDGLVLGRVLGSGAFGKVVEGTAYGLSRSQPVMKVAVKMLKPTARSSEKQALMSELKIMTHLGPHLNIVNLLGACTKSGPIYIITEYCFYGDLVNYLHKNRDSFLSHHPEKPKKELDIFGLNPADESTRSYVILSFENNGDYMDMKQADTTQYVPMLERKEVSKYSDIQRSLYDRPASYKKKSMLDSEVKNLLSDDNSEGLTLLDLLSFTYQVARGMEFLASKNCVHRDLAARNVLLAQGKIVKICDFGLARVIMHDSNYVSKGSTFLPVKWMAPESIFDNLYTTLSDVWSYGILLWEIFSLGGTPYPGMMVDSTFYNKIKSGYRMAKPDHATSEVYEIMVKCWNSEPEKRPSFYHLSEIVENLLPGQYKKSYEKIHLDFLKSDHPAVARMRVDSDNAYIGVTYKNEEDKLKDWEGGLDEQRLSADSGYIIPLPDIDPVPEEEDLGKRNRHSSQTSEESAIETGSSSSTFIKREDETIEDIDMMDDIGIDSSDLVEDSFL
# Sequence of Leukocyte tyrosine kinase receptor (Homo sapiens) (P29376 whole entry): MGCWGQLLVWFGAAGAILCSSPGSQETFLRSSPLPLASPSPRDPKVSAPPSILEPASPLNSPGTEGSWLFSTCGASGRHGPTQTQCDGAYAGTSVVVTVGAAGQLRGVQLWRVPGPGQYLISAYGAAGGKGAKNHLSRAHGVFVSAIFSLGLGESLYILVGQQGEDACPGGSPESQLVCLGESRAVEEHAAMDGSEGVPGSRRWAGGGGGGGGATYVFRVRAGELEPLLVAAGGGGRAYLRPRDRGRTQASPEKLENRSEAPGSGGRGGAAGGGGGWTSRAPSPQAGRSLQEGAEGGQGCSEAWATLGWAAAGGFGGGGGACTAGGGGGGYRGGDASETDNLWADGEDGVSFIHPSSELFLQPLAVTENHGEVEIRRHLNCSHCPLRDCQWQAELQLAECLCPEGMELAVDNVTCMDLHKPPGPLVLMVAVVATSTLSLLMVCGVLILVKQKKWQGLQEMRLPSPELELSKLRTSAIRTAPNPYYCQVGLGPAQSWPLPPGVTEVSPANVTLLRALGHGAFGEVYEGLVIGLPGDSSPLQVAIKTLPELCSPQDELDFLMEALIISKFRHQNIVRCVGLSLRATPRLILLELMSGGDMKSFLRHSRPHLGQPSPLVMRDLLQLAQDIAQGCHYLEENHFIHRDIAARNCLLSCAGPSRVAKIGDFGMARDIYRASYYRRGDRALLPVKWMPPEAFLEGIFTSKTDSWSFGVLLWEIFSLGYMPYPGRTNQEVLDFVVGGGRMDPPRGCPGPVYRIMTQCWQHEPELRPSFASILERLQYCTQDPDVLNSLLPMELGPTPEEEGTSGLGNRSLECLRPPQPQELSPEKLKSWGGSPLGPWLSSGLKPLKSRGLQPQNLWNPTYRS
# Sequence of Platelet-derived growth factor receptor alpha (Homo sapiens), P16234 [V561D] (P16234 whole entry V561D): as the sequence (P16234 whole entry D842V) above, with V561D, V842D counted along it
SMILES,inhibition [1],inhibition [2],inhibition [3],inhibition [4],inhibition [5],inhibition [6],inhibition [7],inhibition [8],inhibition [9],inhibition [10],inhibition [11],inhibition [12],inhibition [13],inhibition [14],inhibition [15],inhibition [16],inhibition [17],inhibition [18],inhibition [19],inhibition [20]
Cc1nnc(-c2ccc(C)c(-c3ccc(C(=O)Nc4cccc(C#N)c4)cc3)c2)o1,1.76%,3.98%,6.36%,2.18%,5.78%,0.8%,2.51%,3.66%,-0.54%,2.58%,2.91%,7.61%,15.8%,0.78%,2.5%,3.31%,6.79%,3.46%,5.28%,6.49%
COc1cccc(-n2ncc3c(N/N=C/c4cccc(F)c4)ncnc32)c1,1.7%,13.9%,55.9%,10.2%,50.7%,0.34%,7.16%,7.49%,17.2%,3.52%,11.4%,13.6%,49.5%,10.6%,48.1%,6.11%,22.2%,8.22%,41.1%,12.2%
COc1cc(C=NNc2ncnc3c2cnn3-c2ccccc2)ccc1O,6.55%,17.1%,65.9%,13.3%,62.8%,6.78%,34.5%,21.5%,88.6%,7.87%,43.8%,28.2%,78.2%,24.6%,79.5%,13.7%,39.1%,15.1%,68.9%,18.1%
NS(=O)(=O)c1cccc(-c2ccc3c(NC(=O)C4CC4)n[nH]c3c2)c1,-0.78%,1.09%,1.65%,1.19%,1.05%,0.89%,1.03%,-4.06%,3.16%,0.75%,4.13%,3.24%,9.75%,1.86%,7.06%,-0.86%,1.24%,3.88%,6.54%,0.91%
NC(=O)c1ccc(-c2nc(-c3ccccn3)c(-c3ccc4c(c3)OCO4)[nH]2)cc1,3.18%,2.23%,2.11%,1.62%,3.18%,1.67%,3.36%,-4.12%,9.28%,2.51%,3.59%,6.2%,9.06%,1.44%,2.57%,8.08%,5.68%,2.28%,4.53%,2.41%
CS(=O)(=O)CCNCc1nc(-c2ccc3ncnc(Nc4ccc(F)c(Cl)c4)c3c2)cs1,1.99%,4.29%,27.3%,3.57%,19.4%,0.48%,4.95%,3.54%,9.65%,1.59%,2.48%,11.7%,25.9%,1.4%,10.4%,10.8%,8.67%,2.8%,9.09%,3.34%
CN(C)c1cc2c(Nc3ccc4nc(Cc5ccccc5)[nH]c4c3)ncnc2cn1,3.97%,9.84%,32.1%,7.8%,28.7%,1.94%,8.97%,0.15%,5.85%,2.63%,0.22%,9.58%,24.4%,4.07%,5.67%,5.35%,6.9%,5.97%,22.8%,5.76%
CS(=O)(=O)Nc1ccc(N/C=C2\C(=O)Nc3ccccc32)cc1,3.76%,0.65%,12.1%,-0.91%,11.3%,-0.15%,3.63%,-4.32%,-0.23%,2.12%,35.9%,9.58%,41.9%,2.98%,18%,11.1%,62.5%,15%,51%,6.47%
CC1=C(C(=O)Nc2ccc3[nH]ncc3c2)C(c2ccc(Cl)c(Cl)c2)CC(=O)N1 (stereo not given),0.02%,3.35%,9.96%,2.18%,7.24%,0.79%,1.25%,-0.1%,5.85%,2.88%,4.26%,6.81%,8.15%,0.72%,1.68%,2.47%,1.49%,0.48%,2.1%,1.34%
CCCN1CCC=C(c2ccc(Nc3nc(Nc4ccccc4C(N)=O)c4cc[nH]c4n3)c(C)c2)C1,93.9%,2.75%,6.69%,-0.18%,2.97%,1.4%,10.5%,6.76%,13.1%,4.95%,20.5%,9.67%,40.6%,2.55%,24.2%,4.99%,9.94%,5.63%,28.7%,8.75%
